Among the data in publication PMC5700166 are binding signal values, retold here.

Positions count from the first letter of the chain named.

Assay in all cases: protein-binding microarray (PBM); PBM: ~300 nM protein, 6 mM HEPES pH 7.8, 80 mM KCl, 0.5 mM EDTA, 0.5 mM EGTA, 6% glycerol, 35 ng/ul poly-dIdC, 1% milk, 1 h, room temperature; Ap Aiptasia and Nv Nematostella (sea anemones) / Co Capsaspora / Aq Amphimedon (sponge) / Dm Drosophila / Hu human; RHD is the Rel homology domain; high values mean tight binding
What all share (settings): dsDNA, one strand shown

Assay [1] concerns the target T1, GST-Ap-NF-kB RHD (Exaiptasia pallida (Aiptasia), UniProt A0A913YAJ5 2-422).
T1 sequence: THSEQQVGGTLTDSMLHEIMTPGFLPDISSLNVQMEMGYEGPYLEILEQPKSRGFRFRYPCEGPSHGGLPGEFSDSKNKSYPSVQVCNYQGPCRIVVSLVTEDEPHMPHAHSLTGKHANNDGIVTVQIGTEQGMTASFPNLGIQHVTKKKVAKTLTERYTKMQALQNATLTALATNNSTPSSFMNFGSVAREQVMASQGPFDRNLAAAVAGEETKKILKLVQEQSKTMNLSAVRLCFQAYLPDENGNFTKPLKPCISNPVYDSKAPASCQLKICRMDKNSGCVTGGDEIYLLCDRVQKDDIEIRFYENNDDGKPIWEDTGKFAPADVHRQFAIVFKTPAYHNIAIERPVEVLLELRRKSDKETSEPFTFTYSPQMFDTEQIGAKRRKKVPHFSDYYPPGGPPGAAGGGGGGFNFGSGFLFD

For assay [2], the target named is T2, GST-Nv-NF-kB (Cys allele) (Nematostella vectensis, UniProt E5G601 2-411).
T2 sequence: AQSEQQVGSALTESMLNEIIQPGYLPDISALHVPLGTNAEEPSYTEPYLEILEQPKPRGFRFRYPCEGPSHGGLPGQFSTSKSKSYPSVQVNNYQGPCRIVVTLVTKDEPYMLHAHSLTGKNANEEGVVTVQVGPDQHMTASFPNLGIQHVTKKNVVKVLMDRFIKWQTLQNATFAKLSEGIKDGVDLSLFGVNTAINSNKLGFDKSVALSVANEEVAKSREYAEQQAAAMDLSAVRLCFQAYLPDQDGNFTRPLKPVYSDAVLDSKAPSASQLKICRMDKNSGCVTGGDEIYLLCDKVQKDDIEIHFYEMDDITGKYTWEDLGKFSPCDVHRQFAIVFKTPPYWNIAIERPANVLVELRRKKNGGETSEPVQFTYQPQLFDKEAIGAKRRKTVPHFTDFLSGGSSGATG

For assay [3], the target named is T3, GST-Nv-NF-kB (Ser allele) (Nematostella vectensis, UniProt A7UNT2 2-411).
T3 sequence: T2 sequence with Q21R, C66S, S207N, E215Q, V217A, E225K, A268E, D399E

The target in assay [4] is T4, GST-Co-NF-kB (Capsaspora owczarzaki, UniProt F1ARL5 200-546).
T4 sequence: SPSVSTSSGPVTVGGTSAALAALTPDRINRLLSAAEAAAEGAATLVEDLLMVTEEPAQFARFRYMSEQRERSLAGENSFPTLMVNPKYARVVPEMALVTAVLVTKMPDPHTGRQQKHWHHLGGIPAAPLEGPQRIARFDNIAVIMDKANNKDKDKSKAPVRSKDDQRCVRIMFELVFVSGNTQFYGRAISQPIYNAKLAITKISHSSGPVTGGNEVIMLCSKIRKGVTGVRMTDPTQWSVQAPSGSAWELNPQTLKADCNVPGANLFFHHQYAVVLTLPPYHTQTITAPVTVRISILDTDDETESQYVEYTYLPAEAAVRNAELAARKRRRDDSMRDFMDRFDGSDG

The target in assay [5] is T5, GST-Dm-Relish (Drosophila melanogaster, UniProt Q94527 99-473).
T5 sequence: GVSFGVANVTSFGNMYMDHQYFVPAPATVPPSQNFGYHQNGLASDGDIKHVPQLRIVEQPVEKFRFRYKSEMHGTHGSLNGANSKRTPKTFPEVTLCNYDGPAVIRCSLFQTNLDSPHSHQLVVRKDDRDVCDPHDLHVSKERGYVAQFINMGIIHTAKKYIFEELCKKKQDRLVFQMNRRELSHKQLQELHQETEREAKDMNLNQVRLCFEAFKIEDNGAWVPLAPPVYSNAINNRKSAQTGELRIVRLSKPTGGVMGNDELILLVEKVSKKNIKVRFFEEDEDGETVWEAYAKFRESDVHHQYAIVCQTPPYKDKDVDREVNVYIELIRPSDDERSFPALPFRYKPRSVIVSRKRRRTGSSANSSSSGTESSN

The target in assay [6] is T6, GST-Aq-NF-kB (Amphimedon queenslandica, UniProt A9Y5G7 2-389).
T6 sequence: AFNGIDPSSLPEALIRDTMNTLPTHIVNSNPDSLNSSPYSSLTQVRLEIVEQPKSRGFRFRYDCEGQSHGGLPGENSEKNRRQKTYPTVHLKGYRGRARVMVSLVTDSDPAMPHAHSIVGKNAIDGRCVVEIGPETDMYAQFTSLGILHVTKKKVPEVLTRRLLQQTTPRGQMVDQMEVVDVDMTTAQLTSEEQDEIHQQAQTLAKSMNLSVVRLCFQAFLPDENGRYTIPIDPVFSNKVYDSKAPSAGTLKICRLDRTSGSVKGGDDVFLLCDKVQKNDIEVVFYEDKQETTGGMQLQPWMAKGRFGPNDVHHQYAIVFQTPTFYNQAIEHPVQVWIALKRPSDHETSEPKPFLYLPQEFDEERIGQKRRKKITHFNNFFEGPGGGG

The target of assay [7] is GST-Hu-p50 (Homo sapiens, UniProt P19838 7-356).
Sequence of GST-Hu-p50 (P19838 7-356): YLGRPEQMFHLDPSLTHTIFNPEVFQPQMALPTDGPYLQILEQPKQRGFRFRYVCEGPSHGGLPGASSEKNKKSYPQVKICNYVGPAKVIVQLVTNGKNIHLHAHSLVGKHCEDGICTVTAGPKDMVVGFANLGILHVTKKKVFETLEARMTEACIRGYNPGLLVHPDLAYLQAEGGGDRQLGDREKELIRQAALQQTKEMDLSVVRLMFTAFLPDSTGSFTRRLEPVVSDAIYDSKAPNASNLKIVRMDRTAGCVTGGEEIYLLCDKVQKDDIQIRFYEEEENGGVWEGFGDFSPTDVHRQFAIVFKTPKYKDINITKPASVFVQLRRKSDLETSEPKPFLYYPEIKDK

Regarding “CCGATTAACATCAATCACCCCCCTGATGTTAATCGGGTCTTGATTCGCTTGACGCTGCTG”, the binding signal in assay [1] worked out at 4.05 z-score; in assay [2] it was 4.27 z-score; in assay [3] it was 4.76 z-score; in assay [4] it was 4.97 z-score; in assay [5], 4.64 z-score; in assay [6], 5.36 z-score. Moreover, the binding signal in assay [7] is 4.4 z-score.

As for “CCGATTAACATCACACTACCCCCTGATGTTAATCGGGTCTTGATTCGCTTGACGCTGCTG”, the binding signal turned out to be 4.66 z-score in assay [1]; 2.12 z-score in assay [2]; 4.06 z-score in assay [3]; 3.89 z-score in assay [4]; 1.77 z-score in assay [5]; 2.65 z-score in assay [6]. The sequence also yielded a binding signal in assay [7] of 3.3 z-score.

In the case of “CCGATTAACATCAGGATTTACCCTGATGTTAATCGGGTCTTGATTCGCTTGACGCTGCTG”, the binding signal in assay [1] is 3.04 z-score; in assay [2], 4.29 z-score; in assay [3] it was 3.54 z-score; in assay [4] it was 1.85 z-score; in assay [5] it was 5.15 z-score; in assay [6], 6.67 z-score. The sequence further displayed a binding signal in assay [7] of 3.39 z-score.

In the case of “CCGATTAACATCAGGGGGATGCATGATGTTAATCGGGTCTTGATTCGCTTGACGCTGCTG”, the binding signal worked out at 4.72 z-score in assay [1]; 4.49 z-score in assay [2]; 5.56 z-score in assay [3]; 4.12 z-score in assay [4]; 3.39 z-score in assay [5]; 3.86 z-score in assay [6]. Further, the binding signal in assay [7] came to 4.84 z-score.

Take “CCGATTAACATCAGGACAACCCCTGATGTTAATCGGGTCTTGATTCGCTTGACGCTGCTG”: the binding signal in assay [1] is 3.21 z-score; in assay [2], 3.16 z-score; in assay [3], 1.17 z-score; in assay [4], 1.02 z-score; in assay [5], 2.63 z-score; in assay [6], 5.78 z-score. For the same sequence, the binding signal in assay [7] came out at 2.98 z-score.

For the sequence “CCGATTAACATCAGGGGGATATATGATGTTAATCGGGTCTTGATTCGCTTGACGCTGCTG”, the binding signal in assay [1] worked out at 6.45 z-score; in assay [2], 5.67 z-score; in assay [3] it was 6.14 z-score; in assay [4], 6.72 z-score; in assay [5], 4.91 z-score; in assay [6], 5.58 z-score. Besides, the binding signal in assay [7] is 5.49 z-score.

Turning to “CCGATTAACATCAGGGAAATCAATGATGTTAATCGGGTCTTGATTCGCTTGACGCTGCTG”, the binding signal in assay [1] was 2.16 z-score; in assay [2], 3.6 z-score; in assay [3] it was 4.65 z-score; in assay [4] it was 3.49 z-score; in assay [5], 1.09 z-score; in assay [6], 2.67 z-score. In addition, the binding signal in assay [7] is 2.57 z-score.

For the sequence “CCGATTAACATCACGGAACCCCCTGATGTTAATCGGGTCTTGATTCGCTTGACGCTGCTG”, the binding signal was 7.51 z-score in assay [1]; 4.89 z-score in assay [2]; 6.13 z-score in assay [3]; 2.13 z-score in assay [4]; 9.21 z-score in assay [5]; 5.54 z-score in assay [6]. The binding signal in assay [7] was found to be 5.79 z-score.

As to “CCGATTAACATCATTTCCCTTGCTGATGTTAATCGGGTCTTGATTCGCTTGACGCTGCTG”, the binding signal in assay [1] came out at 2.33 z-score; in assay [2], 3.78 z-score; in assay [3], 3.79 z-score; in assay [4], 1.62 z-score; in assay [5] it was 1.3 z-score; in assay [6] it was 3.29 z-score. In assay [7], this sequence displayed a binding signal of 2.9 z-score.

As for “CCGATTAACATCAAATTCCCGCCTGATGTTAATCGGGTCTTGATTCGCTTGACGCTGCTG”, the binding signal in assay [1] amounted to 3.27 z-score; in assay [2], 4.23 z-score; in assay [3] it was 4.63 z-score; in assay [4], 3.86 z-score; in assay [5], 3.49 z-score; in assay [6], 3.39 z-score. In assay [7], this sequence returned a binding signal of 3.12 z-score.

Turning to “CCGATTAACATCAAGAATCCCCTTGATGTTAATCGGGTCTTGATTCGCTTGACGCTGCTG”, the binding signal in assay [1] was 7.94 z-score; in assay [2], 9.47 z-score; in assay [3], 10.9 z-score; in assay [4], 2.64 z-score; in assay [5] it was 8.39 z-score; in assay [6], 7.11 z-score. Besides, the binding signal in assay [7] turned out to be 7.63 z-score.

On to “CCGATTAACATCAGGGAAGACCCTGATGTTAATCGGGTCTTGATTCGCTTGACGCTGCTG”, for which the binding signal in assay [1] amounted to 4.49 z-score; in assay [2], 5.72 z-score; in assay [3], 3.5 z-score; in assay [4], 1.33 z-score; in assay [5], 7.97 z-score; in assay [6], 7.06 z-score. Besides, the binding signal in assay [7] worked out at 3.16 z-score.
